Experimental data from paper PMC7862700, “An all-to-all approach to the identification of sequence-specific readers for epigenetic DNA modifications on cytosine”.

Experiments:
Experiment in all cases: DAPPL (digital affinity profiling via proximity ligation, sequencing); 10 mM Tris-HCl pH 7.5, 50 mM NaCl, 1 mM DTT, 4% glycerol, room temperature, 30 min; GST-TFs on glutathione beads, 16-mer random dsDNA library, 0.1% formaldehyde crosslink after washing; high values mean tight binding
[1] = biological target: T1, FLI1 (Homo sapiens, UniProt Q01543 1-452); conditions: protein: recombinant; tags: N-terminal GST; dsDNA, one strand shown
T1 sequence: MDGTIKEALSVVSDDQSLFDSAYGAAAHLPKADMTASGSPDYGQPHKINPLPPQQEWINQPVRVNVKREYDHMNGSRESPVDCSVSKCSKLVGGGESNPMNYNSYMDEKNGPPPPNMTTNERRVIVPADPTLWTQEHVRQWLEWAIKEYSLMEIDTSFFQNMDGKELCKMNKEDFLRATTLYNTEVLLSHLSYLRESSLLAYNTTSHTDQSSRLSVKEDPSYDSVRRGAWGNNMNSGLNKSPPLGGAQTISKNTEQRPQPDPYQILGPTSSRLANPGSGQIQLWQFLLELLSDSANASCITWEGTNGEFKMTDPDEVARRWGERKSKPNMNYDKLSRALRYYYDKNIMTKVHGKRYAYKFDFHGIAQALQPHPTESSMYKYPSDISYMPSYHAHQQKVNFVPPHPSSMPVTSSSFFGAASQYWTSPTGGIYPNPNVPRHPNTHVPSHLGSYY
Method in brief: (§1)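 The binding signal reported is, for every hexamer, its read frequency for a factor over its read frequency for the tag-only sample. Reads came from pools of yeast-expressed, GST-fused human transcription factors on glutathione beads, barcoded with DNA and mixed with that sample, which were incubated with 200 nmole of a random double-stranded 16-mer DNA library in Tris/NaCl/DTT/glycerol buffer at room temperature for 30 min. After washing, the pools were crosslinked with 0.1% formaldehyde, proximity-ligated with BsaI/T4 ligase for 1 h at 37 °C, PCR-amplified and sequenced on an Illumina NextSeq500.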

[2] = biological target: T2, ELK1 (Homo sapiens, UniProt P19419 1-428); conditions: protein: recombinant; tags: N-terminal GST; dsDNA, one strand shown
T2 sequence: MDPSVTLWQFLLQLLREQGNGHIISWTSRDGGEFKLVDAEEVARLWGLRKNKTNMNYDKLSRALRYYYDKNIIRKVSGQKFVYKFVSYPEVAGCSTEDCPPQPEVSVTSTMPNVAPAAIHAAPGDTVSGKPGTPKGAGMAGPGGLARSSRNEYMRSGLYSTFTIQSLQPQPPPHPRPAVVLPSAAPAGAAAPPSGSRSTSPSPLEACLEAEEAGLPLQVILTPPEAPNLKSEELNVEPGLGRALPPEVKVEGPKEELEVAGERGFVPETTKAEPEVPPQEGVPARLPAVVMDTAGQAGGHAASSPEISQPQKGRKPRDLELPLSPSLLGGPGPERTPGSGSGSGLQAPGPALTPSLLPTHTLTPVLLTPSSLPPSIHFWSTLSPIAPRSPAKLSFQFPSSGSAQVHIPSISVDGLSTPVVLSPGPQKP
Method in brief: as §1

[3] = biological target: T3, GABPA (Homo sapiens, UniProt Q06546 1-454); conditions: protein: recombinant; tags: N-terminal GST; dsDNA, one strand shown
T3 sequence: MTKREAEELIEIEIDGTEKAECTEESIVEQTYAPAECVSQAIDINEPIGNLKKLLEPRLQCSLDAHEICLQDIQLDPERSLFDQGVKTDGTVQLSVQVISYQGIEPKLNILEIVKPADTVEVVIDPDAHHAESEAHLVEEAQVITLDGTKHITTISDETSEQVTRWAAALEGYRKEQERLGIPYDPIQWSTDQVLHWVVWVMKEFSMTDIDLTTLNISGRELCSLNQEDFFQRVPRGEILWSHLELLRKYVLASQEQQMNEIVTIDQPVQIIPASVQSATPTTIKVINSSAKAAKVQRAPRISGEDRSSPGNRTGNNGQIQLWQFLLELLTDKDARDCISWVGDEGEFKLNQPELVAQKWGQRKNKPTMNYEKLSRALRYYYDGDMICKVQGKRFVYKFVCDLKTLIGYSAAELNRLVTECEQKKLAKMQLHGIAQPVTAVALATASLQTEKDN
Method in brief: as §1

[4] = biological target: T4, ERG (Homo sapiens, UniProt P11308 1-479); conditions: protein: recombinant; tags: N-terminal GST; dsDNA, one strand shown
T4 sequence: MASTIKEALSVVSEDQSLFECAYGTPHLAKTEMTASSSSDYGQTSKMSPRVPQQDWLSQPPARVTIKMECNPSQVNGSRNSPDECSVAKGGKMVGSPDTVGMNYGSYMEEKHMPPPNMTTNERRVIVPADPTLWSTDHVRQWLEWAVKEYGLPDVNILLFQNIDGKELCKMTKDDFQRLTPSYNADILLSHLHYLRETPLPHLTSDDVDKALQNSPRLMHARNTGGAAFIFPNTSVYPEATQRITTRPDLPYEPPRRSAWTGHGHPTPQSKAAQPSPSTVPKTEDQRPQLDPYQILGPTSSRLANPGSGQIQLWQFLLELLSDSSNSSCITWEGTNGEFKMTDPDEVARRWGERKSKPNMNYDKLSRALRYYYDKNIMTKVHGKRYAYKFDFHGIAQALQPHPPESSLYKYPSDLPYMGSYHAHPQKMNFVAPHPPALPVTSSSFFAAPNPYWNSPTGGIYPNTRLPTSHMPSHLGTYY
Method in brief: as §1

[5] = biological target: ELF1 (Homo sapiens, UniProt P32519 1-619); conditions: protein: recombinant; tags: N-terminal GST; dsDNA, one strand shown
Method in brief: as §1

[6] = biological target: T5, EHF (Homo sapiens, UniProt Q9NZC4 1-300); conditions: protein: recombinant; tags: N-terminal GST; dsDNA, one strand shown
T5 sequence: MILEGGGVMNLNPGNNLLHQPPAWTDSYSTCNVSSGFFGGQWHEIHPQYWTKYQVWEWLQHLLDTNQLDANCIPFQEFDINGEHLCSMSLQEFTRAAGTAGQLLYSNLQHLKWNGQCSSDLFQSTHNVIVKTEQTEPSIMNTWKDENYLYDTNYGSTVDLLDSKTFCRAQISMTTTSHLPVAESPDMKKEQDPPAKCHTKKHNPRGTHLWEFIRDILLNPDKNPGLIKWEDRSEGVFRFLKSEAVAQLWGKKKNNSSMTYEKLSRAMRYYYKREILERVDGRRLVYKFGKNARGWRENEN
Method in brief: as §1

[7] = biological target: SPI1 (Homo sapiens, UniProt P17947 1-270); conditions: protein: recombinant; tags: N-terminal GST; dsDNA, one strand shown
Method in brief: as §1

[8] = biological target: SPIB (Homo sapiens, UniProt Q01892 1-262); conditions: protein: recombinant; tags: N-terminal GST; dsDNA, one strand shown
Method in brief: as §1

[9] = biological target: T6, ELK3 (Homo sapiens, UniProt P41970 1-407); conditions: protein: recombinant; tags: N-terminal GST; dsDNA, one strand shown
T6 sequence: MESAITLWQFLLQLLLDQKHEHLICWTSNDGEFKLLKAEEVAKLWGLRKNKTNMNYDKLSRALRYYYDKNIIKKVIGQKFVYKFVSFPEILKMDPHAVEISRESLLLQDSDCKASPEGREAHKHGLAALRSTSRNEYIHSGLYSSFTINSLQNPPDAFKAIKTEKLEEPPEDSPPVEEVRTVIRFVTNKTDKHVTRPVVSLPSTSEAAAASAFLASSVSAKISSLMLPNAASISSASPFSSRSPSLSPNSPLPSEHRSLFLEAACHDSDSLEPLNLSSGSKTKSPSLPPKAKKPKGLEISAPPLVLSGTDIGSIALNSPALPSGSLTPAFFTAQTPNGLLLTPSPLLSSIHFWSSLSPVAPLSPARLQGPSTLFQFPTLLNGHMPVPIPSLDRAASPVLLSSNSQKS
Method in brief: as §1

[10] = biological target: T7, FEV (Homo sapiens, UniProt Q99581 1-238); conditions: protein: recombinant; tags: N-terminal GST; dsDNA, one strand shown
T7 sequence: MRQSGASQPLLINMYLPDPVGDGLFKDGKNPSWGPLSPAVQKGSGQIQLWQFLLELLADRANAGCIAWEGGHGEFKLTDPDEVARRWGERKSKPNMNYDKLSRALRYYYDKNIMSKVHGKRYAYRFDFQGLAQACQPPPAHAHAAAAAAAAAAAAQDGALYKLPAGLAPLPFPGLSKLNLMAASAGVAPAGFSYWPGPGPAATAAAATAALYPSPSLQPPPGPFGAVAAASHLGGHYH
Method in brief: as §1

[11] = biological target: ETV5 (Homo sapiens, UniProt P41161 1-510); conditions: protein: recombinant; tags: N-terminal GST; dsDNA, one strand shown
Method in brief: as §1

[12] = biological target: HSF1 (Homo sapiens, UniProt Q00613 1-529); conditions: protein: recombinant; tags: N-terminal GST; chain copies: 3; dsDNA, one strand shown
Method in brief: as §1

[13] = biological target: T8, SPIC (Homo sapiens, UniProt Q8N5J4 1-248); conditions: protein: recombinant; tags: N-terminal GST; dsDNA, one strand shown
T8 sequence: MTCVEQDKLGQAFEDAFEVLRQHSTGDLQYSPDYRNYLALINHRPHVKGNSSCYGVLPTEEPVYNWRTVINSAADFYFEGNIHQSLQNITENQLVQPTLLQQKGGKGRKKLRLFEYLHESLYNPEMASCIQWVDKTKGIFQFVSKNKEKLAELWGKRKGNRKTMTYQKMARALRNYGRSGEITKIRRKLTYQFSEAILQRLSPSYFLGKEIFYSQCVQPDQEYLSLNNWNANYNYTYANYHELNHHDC
Method in brief: as §1

[14] = biological target: ELF4 (Homo sapiens, UniProt Q99607 1-663); conditions: protein: recombinant; tags: N-terminal GST; dsDNA, one strand shown
Method in brief: as §1

[15] = biological target: T9, ELK4 (Homo sapiens, UniProt P28324-2 1-405); conditions: protein: recombinant; tags: N-terminal GST; dsDNA, one strand shown
T9 sequence: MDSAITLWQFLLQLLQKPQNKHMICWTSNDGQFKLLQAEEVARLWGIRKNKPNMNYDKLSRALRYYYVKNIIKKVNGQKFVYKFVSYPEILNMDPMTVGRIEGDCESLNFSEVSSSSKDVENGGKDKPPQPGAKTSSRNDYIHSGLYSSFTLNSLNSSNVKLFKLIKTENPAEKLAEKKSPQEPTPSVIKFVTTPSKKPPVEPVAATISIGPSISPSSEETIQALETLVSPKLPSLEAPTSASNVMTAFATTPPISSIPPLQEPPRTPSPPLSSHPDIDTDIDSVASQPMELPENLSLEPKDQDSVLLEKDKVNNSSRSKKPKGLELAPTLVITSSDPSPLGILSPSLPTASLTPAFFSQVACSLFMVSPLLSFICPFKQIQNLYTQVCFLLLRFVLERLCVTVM
Method in brief: as §1

[16] = biological target: T10, ETV2 (Homo sapiens, UniProt O00321 1-342); conditions: protein: recombinant; tags: N-terminal GST; dsDNA, one strand shown
T10 sequence: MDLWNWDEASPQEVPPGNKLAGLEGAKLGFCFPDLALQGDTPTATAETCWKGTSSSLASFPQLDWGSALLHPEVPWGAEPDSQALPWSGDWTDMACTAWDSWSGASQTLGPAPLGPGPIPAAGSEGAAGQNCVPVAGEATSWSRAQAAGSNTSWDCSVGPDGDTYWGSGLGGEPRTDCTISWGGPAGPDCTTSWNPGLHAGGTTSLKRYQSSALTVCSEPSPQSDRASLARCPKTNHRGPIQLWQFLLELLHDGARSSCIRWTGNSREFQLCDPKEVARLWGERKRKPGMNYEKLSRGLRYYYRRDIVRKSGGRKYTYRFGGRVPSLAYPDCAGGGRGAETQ
Method in brief: as §1

[17] = biological target: CRX (Homo sapiens, UniProt O43186 1-299); conditions: protein: recombinant; tags: N-terminal GST; dsDNA, one strand shown
Method in brief: as §1

[18] = biological target: ETV1 (Homo sapiens, UniProt P50549 1-477); conditions: protein: recombinant; tags: N-terminal GST; dsDNA, one strand shown
Method in brief: as §1

Chain of SPIB (Q01892 whole entry): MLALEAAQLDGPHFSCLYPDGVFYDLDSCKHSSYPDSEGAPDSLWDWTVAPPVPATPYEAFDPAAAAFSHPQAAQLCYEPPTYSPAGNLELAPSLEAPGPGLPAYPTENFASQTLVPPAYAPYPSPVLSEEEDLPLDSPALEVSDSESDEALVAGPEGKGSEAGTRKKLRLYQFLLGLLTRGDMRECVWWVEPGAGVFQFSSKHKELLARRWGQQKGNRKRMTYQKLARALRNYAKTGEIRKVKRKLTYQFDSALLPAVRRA
Chain of ELF4 (Q99607 whole entry): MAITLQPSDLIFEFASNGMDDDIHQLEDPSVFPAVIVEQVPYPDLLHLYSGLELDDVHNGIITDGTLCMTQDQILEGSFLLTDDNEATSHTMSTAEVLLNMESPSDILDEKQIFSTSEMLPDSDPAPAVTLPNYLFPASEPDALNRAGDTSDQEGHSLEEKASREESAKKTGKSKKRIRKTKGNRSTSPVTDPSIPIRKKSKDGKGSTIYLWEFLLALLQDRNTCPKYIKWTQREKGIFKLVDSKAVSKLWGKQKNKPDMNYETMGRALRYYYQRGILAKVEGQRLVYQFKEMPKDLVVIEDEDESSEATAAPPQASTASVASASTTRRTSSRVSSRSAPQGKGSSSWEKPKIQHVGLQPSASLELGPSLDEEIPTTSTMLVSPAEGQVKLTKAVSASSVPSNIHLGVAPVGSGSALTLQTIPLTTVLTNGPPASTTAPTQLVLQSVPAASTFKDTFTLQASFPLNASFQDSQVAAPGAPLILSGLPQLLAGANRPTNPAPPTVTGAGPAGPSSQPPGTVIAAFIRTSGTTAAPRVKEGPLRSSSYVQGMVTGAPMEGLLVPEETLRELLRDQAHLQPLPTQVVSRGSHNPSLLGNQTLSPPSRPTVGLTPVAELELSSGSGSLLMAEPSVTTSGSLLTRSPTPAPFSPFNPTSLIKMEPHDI
Chain of ETV1 (P50549 whole entry): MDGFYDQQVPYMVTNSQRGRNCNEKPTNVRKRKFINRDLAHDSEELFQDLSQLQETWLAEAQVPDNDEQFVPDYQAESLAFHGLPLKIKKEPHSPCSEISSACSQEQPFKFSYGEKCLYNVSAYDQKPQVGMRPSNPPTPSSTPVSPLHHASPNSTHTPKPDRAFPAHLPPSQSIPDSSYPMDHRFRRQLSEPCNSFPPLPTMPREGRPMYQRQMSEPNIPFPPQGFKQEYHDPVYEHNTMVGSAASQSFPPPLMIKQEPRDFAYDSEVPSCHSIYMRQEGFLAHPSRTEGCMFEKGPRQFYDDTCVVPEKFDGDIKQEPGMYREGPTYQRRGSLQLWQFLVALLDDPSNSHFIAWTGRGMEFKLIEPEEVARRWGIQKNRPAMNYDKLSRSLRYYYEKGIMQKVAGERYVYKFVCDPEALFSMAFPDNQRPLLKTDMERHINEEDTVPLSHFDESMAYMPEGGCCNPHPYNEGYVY
Chain of ELF1 (P32519 whole entry): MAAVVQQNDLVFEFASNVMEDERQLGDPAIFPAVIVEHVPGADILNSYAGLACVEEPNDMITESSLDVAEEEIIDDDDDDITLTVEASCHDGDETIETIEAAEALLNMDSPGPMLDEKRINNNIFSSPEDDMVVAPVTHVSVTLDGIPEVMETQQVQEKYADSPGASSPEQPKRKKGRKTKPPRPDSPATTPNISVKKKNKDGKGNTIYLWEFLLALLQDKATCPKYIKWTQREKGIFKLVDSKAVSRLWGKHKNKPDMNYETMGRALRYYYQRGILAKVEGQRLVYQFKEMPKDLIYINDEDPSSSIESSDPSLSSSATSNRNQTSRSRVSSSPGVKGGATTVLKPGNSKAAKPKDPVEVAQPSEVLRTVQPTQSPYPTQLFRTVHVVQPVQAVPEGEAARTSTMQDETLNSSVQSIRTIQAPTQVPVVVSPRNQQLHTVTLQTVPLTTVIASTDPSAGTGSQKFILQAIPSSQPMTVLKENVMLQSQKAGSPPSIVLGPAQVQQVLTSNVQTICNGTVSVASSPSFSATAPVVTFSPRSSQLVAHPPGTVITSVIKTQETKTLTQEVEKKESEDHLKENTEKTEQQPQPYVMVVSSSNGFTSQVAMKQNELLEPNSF
Chain of HSF1 (Q00613 whole entry): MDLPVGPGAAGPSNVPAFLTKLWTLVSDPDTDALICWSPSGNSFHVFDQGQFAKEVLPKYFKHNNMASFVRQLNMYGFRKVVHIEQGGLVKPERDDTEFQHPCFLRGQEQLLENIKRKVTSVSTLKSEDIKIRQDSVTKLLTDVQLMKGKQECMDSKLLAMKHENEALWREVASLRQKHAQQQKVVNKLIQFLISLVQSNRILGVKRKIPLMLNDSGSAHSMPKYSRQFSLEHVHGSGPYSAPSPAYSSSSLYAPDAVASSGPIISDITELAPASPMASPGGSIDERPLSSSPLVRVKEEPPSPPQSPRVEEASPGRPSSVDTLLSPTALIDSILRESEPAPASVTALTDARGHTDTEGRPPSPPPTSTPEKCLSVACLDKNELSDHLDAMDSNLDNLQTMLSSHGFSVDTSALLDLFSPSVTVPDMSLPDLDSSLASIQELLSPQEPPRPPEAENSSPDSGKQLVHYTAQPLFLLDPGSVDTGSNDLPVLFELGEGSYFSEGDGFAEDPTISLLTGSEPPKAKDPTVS
Chain of ETV5 (P41161 whole entry): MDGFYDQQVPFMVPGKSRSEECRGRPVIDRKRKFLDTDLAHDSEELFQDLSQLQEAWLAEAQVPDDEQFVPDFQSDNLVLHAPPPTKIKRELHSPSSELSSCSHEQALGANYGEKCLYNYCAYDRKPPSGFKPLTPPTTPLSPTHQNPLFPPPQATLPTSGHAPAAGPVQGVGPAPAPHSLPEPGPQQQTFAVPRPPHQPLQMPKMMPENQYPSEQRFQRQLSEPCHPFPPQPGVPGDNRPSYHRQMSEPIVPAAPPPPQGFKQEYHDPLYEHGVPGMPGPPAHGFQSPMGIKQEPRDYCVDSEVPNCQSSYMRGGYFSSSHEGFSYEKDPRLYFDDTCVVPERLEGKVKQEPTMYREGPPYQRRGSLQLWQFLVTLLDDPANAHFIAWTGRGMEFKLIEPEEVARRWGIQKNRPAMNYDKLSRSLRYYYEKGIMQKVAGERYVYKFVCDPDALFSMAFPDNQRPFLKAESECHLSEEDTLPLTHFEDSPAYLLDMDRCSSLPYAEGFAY
Chain of CRX (O43186 whole entry): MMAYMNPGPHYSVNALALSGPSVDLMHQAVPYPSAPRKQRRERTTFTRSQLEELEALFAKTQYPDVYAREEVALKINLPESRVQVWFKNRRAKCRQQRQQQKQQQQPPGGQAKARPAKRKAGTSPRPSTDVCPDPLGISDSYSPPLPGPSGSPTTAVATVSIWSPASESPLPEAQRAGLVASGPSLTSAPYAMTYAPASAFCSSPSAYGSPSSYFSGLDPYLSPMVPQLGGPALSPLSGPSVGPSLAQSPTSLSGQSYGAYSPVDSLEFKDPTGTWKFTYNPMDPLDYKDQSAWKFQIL

| Sequence | binding signal [1] | binding signal [2] | binding signal [3] | binding signal [4] | binding signal [5] | binding signal [6] | binding signal [7] | binding signal [8] | binding signal [9] | binding signal [10] | binding signal [11] | binding signal [12] | binding signal [13] | binding signal [14] | binding signal [15] | binding signal [16] | binding signal [17] | binding signal [18] |
| --- | --- | --- | --- | --- | --- | --- | --- | --- | --- | --- | --- | --- | --- | --- | --- | --- | --- | --- |
| TCCACC | 1.22 fold enrichment (6-mer frequency, TF over GST control) | 1.18 fold enrichment (6-mer frequency, TF over GST control) | 1.21 fold enrichment (6-mer frequency, TF over GST control) | 1.19 fold enrichment (6-mer frequency, TF over GST control) | 1.2 fold enrichment (6-mer frequency, TF over GST control) | 1.28 fold enrichment (6-mer frequency, TF over GST control) | 1.19 fold enrichment (6-mer frequency, TF over GST control) | 1.3 fold enrichment (6-mer frequency, TF over GST control) | 1.18 fold enrichment (6-mer frequency, TF over GST control) | 1.3 fold enrichment (6-mer frequency, TF over GST control) | 1.16 fold enrichment (6-mer frequency, TF over GST control) | 1.13 fold enrichment (6-mer frequency, TF over GST control) | 1.03 fold enrichment (6-mer frequency, TF over GST control) | 1.19 fold enrichment (6-mer frequency, TF over GST control) | 1.19 fold enrichment (6-mer frequency, TF over GST control) | 1.27 fold enrichment (6-mer frequency, TF over GST control) | 1.04 fold enrichment (6-mer frequency, TF over GST control) | 1.13 fold enrichment (6-mer frequency, TF over GST control) |
| TCGCAA | 1.21 fold enrichment (6-mer frequency, TF over GST control) | 1.22 fold enrichment (6-mer frequency, TF over GST control) | 1.19 fold enrichment (6-mer frequency, TF over GST control) | 1.16 fold enrichment (6-mer frequency, TF over GST control) | 1.19 fold enrichment (6-mer frequency, TF over GST control) | 1.18 fold enrichment (6-mer frequency, TF over GST control) | 1.03 fold enrichment (6-mer frequency, TF over GST control) | 1.08 fold enrichment (6-mer frequency, TF over GST control) | 1.06 fold enrichment (6-mer frequency, TF over GST control) | 1.11 fold enrichment (6-mer frequency, TF over GST control) | 1.06 fold enrichment (6-mer frequency, TF over GST control) | 1.22 fold enrichment (6-mer frequency, TF over GST control) | 1.32 fold enrichment (6-mer frequency, TF over GST control) | 1.15 fold enrichment (6-mer frequency, TF over GST control) | 1.03 fold enrichment (6-mer frequency, TF over GST control) | 1.18 fold enrichment (6-mer frequency, TF over GST control) | 1.05 fold enrichment (6-mer frequency, TF over GST control) | 1.1 fold enrichment (6-mer frequency, TF over GST control) |
